Compound activity: PubChem, several laboratories
NF-kB neuron act = raises NF-kB expression in human neuronal cells; NF-kB reporter expression; active compounds read high; fold change at 12.5 µM; 190,000 tested, 1.6% active; in the data active means fold change above about 3.3
Wee1 stabilizer = blocks degradation of human Wee1 kinase; HeLa Luc-Wee1K328M stability, luciferase luminescence; 100% = proteasome inhibitor MG132 effect; reporter increase, % at 5 µM; 220,000 tested, 1.2% active; AID 1321;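 active means activation above the mean of all tested compounds plus 3 SD, set per screening run, cut at about 8.8% in these data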;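 further: cells exposed to compound for 20 h before luminescence read; 0% = DMSO alone and 100% = MG132 at 30 µM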
Target sequence (P30291 whole entry K328M): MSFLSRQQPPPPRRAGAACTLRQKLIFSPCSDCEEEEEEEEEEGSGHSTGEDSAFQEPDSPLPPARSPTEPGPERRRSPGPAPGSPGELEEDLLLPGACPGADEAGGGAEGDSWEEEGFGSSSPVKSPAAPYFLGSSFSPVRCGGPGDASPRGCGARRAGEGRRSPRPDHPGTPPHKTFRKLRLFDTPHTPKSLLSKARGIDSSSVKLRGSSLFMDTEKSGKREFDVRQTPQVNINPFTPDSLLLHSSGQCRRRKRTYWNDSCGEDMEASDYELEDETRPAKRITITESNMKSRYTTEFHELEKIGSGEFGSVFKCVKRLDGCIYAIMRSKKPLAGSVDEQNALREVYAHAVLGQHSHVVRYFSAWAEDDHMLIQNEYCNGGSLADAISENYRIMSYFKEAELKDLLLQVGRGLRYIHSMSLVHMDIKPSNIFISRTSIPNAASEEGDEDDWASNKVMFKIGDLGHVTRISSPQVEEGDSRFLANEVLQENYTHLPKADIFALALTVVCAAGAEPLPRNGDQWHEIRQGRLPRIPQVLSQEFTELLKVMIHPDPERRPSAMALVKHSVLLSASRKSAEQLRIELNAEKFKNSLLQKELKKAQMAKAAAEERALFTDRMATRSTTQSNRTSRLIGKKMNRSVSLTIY
Hsp70 activator = switches on Hsp70 transcription; HeLa Hsp70 promoter luciferase reporter, luminescence; scaled: vehicle 0, proteasome-inhibitor control 100%; 200,000 tested, 0.04% active; AID 1203; activation, % at 10 µM;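 active means activation above the mean across all tested compounds plus 3 SD, cutoff set per campaign, cut at about 5.5% in these data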;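 further: 100% = MG132 at 30 µM as the positive control and 0% = DMSO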
APP 5'UTR act = APP 5'UTR luciferase reporter activation | SH-SY5Y APP 5'UTR luciferase reporter, luminescence; zero percent = DMSO vehicle wells | activation, % at 2 µM | 190,000 tested, 1% active | AID 1276;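 active means activation above a set limit, based on mean plus 3 SD of controls, cut at about 140% in these data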
STAT1 act = activators of IFN-gamma induced STAT1 signaling; NIH 3T3 STAT1-luciferase reporter, luminescence; 100% = IFN-gamma alone, no compound; activation (% of control), % at 5.5 µM; 200,000 tested, 2.6% active;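 active means activation above the screen-wide mean activation plus 3 SD, cut at about 130% in these data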;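 further: raw ratio to IFN-gamma control signal so 100% means no change and 0% no light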
APP transl inh = APP translation inhibition; SH-SY5Y APP 5'UTR-luciferase reporter, luminescence; inhibition, % at 2 µM; 190,000 tested, 0.82% active;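 active means inhibition above a set limit, derived from the sample mean plus 3 SD, cut at about 45% in these data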
An asterisk follows results filed as active. Sampled rows, rich in hits. Any-hit rate of the full collection: about 4.8%.

`O=C(/C=C/Nc1ccc(F)cc1Br)c1ccccc1` gave NF-kB neuron act 1.61, Wee1 stabilizer -0.9, Hsp70 activator -0.4, APP 5'UTR act 148.8*, STAT1 act 84.0 and APP transl inh -148.8.
For O=C(Nc1ccc(N2CCOCC2)c(Cl)c1)c1ccc(Br)o1 the results were NF-kB neuron act 1.61, Wee1 stabilizer 10.5*, Hsp70 activator 0.4, APP 5'UTR act 124.8, STAT1 act 139.7* and APP transl inh -124.8.
COc1c(F)c(F)c(C(=O)O)c(Nc2ccc(C)cc2C)c1F was read as NF-kB neuron act 1.18, Wee1 stabilizer -0.6, Hsp70 activator -0.2, APP 5'UTR act -0.7, STAT1 act 100.1 and APP transl inh 0.7.
Cc1cccc(-c2c(O)cc(=O)[nH]c2Cl)c1 was read as NF-kB neuron act 5.9*, Wee1 stabilizer -2.5, Hsp70 activator -0.2, APP 5'UTR act 11.3, STAT1 act 98.7 and APP transl inh -11.3.
Screening COc1ccc(S(=O)(=O)N2Cc3ccccc3CC2C(=O)Nc2ccc3c(c2)OCO3)cc1 (configuration not stated) returned NF-kB neuron act 1.25, Wee1 stabilizer 0.2, Hsp70 activator -0.3, APP 5'UTR act 20.5, STAT1 act 106.5 and APP transl inh -20.5.
For COc1ccc(C(=O)Nn2c(SCC(=O)c3ccccc3)nc3ccccc3c2=O)cc1 the results were NF-kB neuron act 0.73, Wee1 stabilizer -2.0, Hsp70 activator -0.1, APP 5'UTR act 155.0*, STAT1 act 105.3 and APP transl inh -155.0.
`CN(C)c1ccc(N/C=C/C(=O)C(C)(C)C)cc1` gave NF-kB neuron act 1.18, Wee1 stabilizer 3.8, Hsp70 activator -0.1, APP 5'UTR act 37.3, STAT1 act 112.3 and APP transl inh -37.3.
`COc1cc(-c2nc3ccccn3c2/N=C/c2cc(OC)c(OC)c(OC)c2)ccc1O` gave Wee1 stabilizer 0.8, Hsp70 activator -0.3, APP 5'UTR act 8.1, STAT1 act 106.1 and APP transl inh -8.1.
`C=CCn1c(N)c(C(=O)OC(C)(C)C)c2nc3ccccc3nc21` gave NF-kB neuron act 0.77, Wee1 stabilizer 3.3, Hsp70 activator -0.2, APP 5'UTR act -11.3, STAT1 act 98.0 and APP transl inh 11.3.
`Cc1nn(Cc2ccccc2)c(Cl)c1/C=C/C(=O)OCC(=O)N1CCCC1=O` gave NF-kB neuron act 7.01*, Wee1 stabilizer -1.0, Hsp70 activator -0.2, APP 5'UTR act 22.0, STAT1 act 98.0 and APP transl inh -22.0.
Screening CCn1cc(C(=O)O)c(=O)c2cnc(N3CCN(C(=S)NC(=O)c4ccccc4Cl)CC3)nc21 returned Wee1 stabilizer -1.8.
`O=C(NCCCN1CCOCC1)c1cc(-c2cccs2)on1` gave NF-kB neuron act 7.29*, Wee1 stabilizer 1.4, Hsp70 activator 1.7, APP 5'UTR act 22.1, STAT1 act 119.4 and APP transl inh -22.1.
`C=CCn1c(COc2ccccc2)nnc1SC(C)C(=O)N/N=C/c1cc(Cl)ccc1O` (configuration not stated) gave NF-kB neuron act 3.51*, Wee1 stabilizer 1.0, Hsp70 activator -0.2, APP 5'UTR act -3.6, STAT1 act 106.4 and APP transl inh 3.6.
Screening Oc1ccc(CN2CCC(Cc3ccccc3)CC2)c2cccnc12 returned NF-kB neuron act 2.13, Wee1 stabilizer 3.9, Hsp70 activator -0.5, APP 5'UTR act -58.3, STAT1 act 101.2 and APP transl inh 58.3*.
Screening O=C(COC(=O)c1ccc(NS(=O)(=O)c2ccc3c(c2)OCCO3)cc1)NC1CCS(=O)(=O)C1 (configuration not stated) returned NF-kB neuron act 1.03, Wee1 stabilizer 0.6, Hsp70 activator 0.1, APP 5'UTR act 5.8, STAT1 act 99.1 and APP transl inh -5.8.
Cc1ccc2nc(Cc3ccc(N)cc3)[nH]c2c1 was read as NF-kB neuron act 1.53, Wee1 stabilizer 3.3, Hsp70 activator 0.8, APP 5'UTR act 160.1*, STAT1 act 131.4* and APP transl inh -160.1.
Screening O=C(CNC(=O)c1ccccc1Cl)OCC(=O)N1CCc2ccccc21 returned NF-kB neuron act 2.71, Wee1 stabilizer 0.6, Hsp70 activator -0.1, APP 5'UTR act 9.3, STAT1 act 133.6* and APP transl inh -9.3.
Cc1cccc(NC(=S)N(CCN(C)C)C(C)c2cccnc2)c1 (configuration not stated) was read as NF-kB neuron act 1.1, Wee1 stabilizer 0.7, Hsp70 activator -0.3, APP 5'UTR act 11.7, STAT1 act 94.9 and APP transl inh -11.7.
`CSc1ccccc1C(=O)NCCSc1ccccc1` gave NF-kB neuron act 1.25, Wee1 stabilizer -1.2, Hsp70 activator -0.1, APP 5'UTR act 24.8, STAT1 act 100.0 and APP transl inh -24.8.
Screening CCOC(=O)C1(Cc2cccc(OC)c2)CCN(CCO)CC1 returned NF-kB neuron act 1.04, Wee1 stabilizer 4.2, Hsp70 activator -0.3, APP 5'UTR act 4.8, STAT1 act 107.0 and APP transl inh -4.8.
Screening O=C(NCC1CCCO1)c1sc2ccccc2c1Cl (configuration not stated) returned NF-kB neuron act 3.08, Wee1 stabilizer 4.4, Hsp70 activator 0.2, APP 5'UTR act 100.6, STAT1 act 132.4* and APP transl inh -100.6.
Cc1cc(C2=NNC(=NC3CC3)SC2)c(C)n1-c1ccccc1F was read as NF-kB neuron act 0.18, Wee1 stabilizer -3.9, Hsp70 activator -0.6, APP 5'UTR act -69.5, STAT1 act 20.8 and APP transl inh 69.5*.
Screening COc1ccc(C(=O)O/N=C(\N)c2ccccc2)c(OC)c1 returned NF-kB neuron act 1.64, Wee1 stabilizer 1.1, Hsp70 activator -0.2, APP 5'UTR act 187.6*, STAT1 act 67.9 and APP transl inh -187.6.
Screening O=C(N/N=C/C=C/c1ccccc1[N+](=O)[O-])c1cccs1 returned NF-kB neuron act 4.24*, Wee1 stabilizer 3.0, Hsp70 activator -0.3, APP 5'UTR act 8.7, STAT1 act 108.8 and APP transl inh -8.7.
For CCOC(=O)CSc1nc(C)[nH]c1[N+](=O)[O-] the results were NF-kB neuron act 1.22, Wee1 stabilizer 1.6, Hsp70 activator 0.5, APP 5'UTR act 35.6, STAT1 act 100.3 and APP transl inh -35.6.
Screening CN1CCN(Cc2nc3ccccc3c(=O)n2Cc2nc(-c3ccc4ccccc4c3)cs2)CC1 returned NF-kB neuron act 15.9*, Wee1 stabilizer -1.8, Hsp70 activator -0.1, APP 5'UTR act -1.8, STAT1 act 58.5 and APP transl inh 1.8.
Screening CC(=O)Nc1ccccc1C(=O)C(=O)Nc1ccc(C)c(C)c1 returned NF-kB neuron act 1.17, Wee1 stabilizer 7.2, Hsp70 activator -0.1, APP 5'UTR act 81.0, STAT1 act 128.2 and APP transl inh -81.0.
Screening O=C(CSc1nnc(-c2ccc(O)cc2)o1)Nc1ccc2c(c1)OCCO2 returned NF-kB neuron act 1.92, Wee1 stabilizer 1.9, Hsp70 activator 0.0, APP 5'UTR act 135.3*, STAT1 act 101.3 and APP transl inh -135.3.
O=C(OCc1ccccc1)C1=NNC2C(=O)N(Cc3ccccc3)C(=O)C12 (configuration not stated) was read as NF-kB neuron act 1.3, Wee1 stabilizer 0.4, Hsp70 activator -0.3, APP 5'UTR act -8.1, STAT1 act 102.4 and APP transl inh 8.1.
